Values joined by “and” are separate entries in the source; they are usually repeats but may differ in a detail not shown here. Equal values may be shown once. The panel holds about 79,000 compounds, 15% with a hit somewhere; the sample as a whole holds those more often. More than one record can exist for a structure, and the calls need not agree. Active and inactive are the calls of the source. Rule as the data show it: active = growth inhibition above about 70%; inactive = the rest.
Legend:
[1] = NCI Yeast Anticancer Drug Screen. Data for the rad52 strain (AID 147);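 also: 0% = growth of vehicle-treated control cultures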; conditions: S. cerevisiae rad52 mutant growth inhibition, stronger effect = higher value
Method in brief: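 Growth of repair-deficient yeast cells was compared between compound-treated and vehicle-treated cultures to give percent inhibition.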

[2] = NCI Yeast Anticancer Drug Screen. Data for the wt1 strain (AID 149);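 also: 0% = growth of vehicle-treated wt1 cultures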; conditions: S. cerevisiae wt1 strain (SPY 50644) growth inhibition, stronger effect = higher value
Method in brief: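 The wt1 strain was treated with compounds, and growth was compared with vehicle-treated cultures to give inhibition.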

[3] = NCI Yeast Anticancer Drug Screen. Data for the rad50EPP+ strain (AID 151);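 also: 0% = growth of vehicle-treated control cultures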; conditions: S. cerevisiae rad50 mutant strain, stronger effect = higher value
Method in brief: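 Measured: growth inhibition of rad50EPP+ yeast. Reference: vehicle-treated controls. Screen uses strains with defined genetic alterations in DNA damage repair or cell cycle control.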

[4] = NCI Yeast Anticancer Drug Screen. Data for the mgt1 strain (AID 153); conditions: S. cerevisiae mgt1 mutant growth inhibition, stronger effect = higher value
Method in brief: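 Compounds were applied to mgt1 mutant yeast, and growth was then compared against vehicle-treated control cultures to give percent inhibition.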

[5] = NCI Yeast Anticancer Drug Screen. Data for the rad50 strain (AID 155);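 also: 0% = growth of vehicle-only cultures of the same strain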; conditions: S. cerevisiae rad50 strain growth inhibition, stronger effect = higher value
Method in brief: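 Cells are treated with compound, grown, and their growth is then scored against vehicle-only cultures of the same repair-deficient yeast strain.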

[6] = NCI Yeast Anticancer Drug Screen. Data for the mec2-1 strain (AID 157); conditions: S. cerevisiae mec2-1 strain, stronger effect = higher value
Method in brief: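 Compounds were applied to mec2-1 yeast cells. Their growth was then compared with that of vehicle-treated cultures to give growth inhibition.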

[7] = NCI Yeast Anticancer Drug Screen. Data for the rad14 strain (AID 159);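 also: 0% = growth of vehicle-treated control cultures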; conditions: S. cerevisiae rad14 strain growth inhibition, stronger effect = higher value
Method in brief: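 Readout: yeast growth inhibition, referenced to vehicle-only cultures. Strain bears a defined alteration in DNA damage repair.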

[8] = NCI Yeast Anticancer Drug Screen. Data for the sgs1 mgt1 strain (AID 161);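 also: 0% = growth of cultures given vehicle only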; conditions: S. cerevisiae sgs1 mgt1 strain, stronger effect = higher value
Method in brief: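 Compounds are added to genetically altered yeast, and growth is compared with cultures given vehicle alone to give percent inhibition.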

[9] = NCI Yeast Anticancer Drug Screen. Data for the CLN2oe strain (AID 163);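 also: 0% = growth of vehicle-only control cultures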; conditions: S. cerevisiae CLN2oe strain, stronger effect = higher value
Method in brief: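 Cells of an engineered yeast line with disturbed cell-cycle regulation are treated with compound. Inhibition of growth is then calculated relative to the vehicle-treated reference.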

[10] = NCI Yeast Anticancer Drug Screen. Data for the cln2 rad14 strain (AID 165);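 also: 0% = growth equal to vehicle treated cultures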; conditions: S. cerevisiae cln2 rad14 strain, stronger effect = higher value
Method in brief: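 Strain: cln2 rad14 yeast, altered in cell cycle control and DNA damage repair. Read-out: growth inhibition vs vehicle.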

[11] = NCI Yeast Anticancer Drug Screen. Data for the bub3 strain (AID 167); conditions: S. cerevisiae bub3 mutant strain, stronger effect = higher value
Method in brief: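 Part of a panel of yeast mutants defective in DNA damage repair or cell cycle regulation. Each strain is grown with compound, and inhibition is calculated relative to solvent-treated cultures.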

[12] = NCI Yeast Anticancer Drug Screen. Data for the wt2 strain (AID 169);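 also: 0% = growth of vehicle-treated yeast cultures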; conditions: S. cerevisiae wt2 strain growth inhibition, stronger effect = higher value
Method in brief: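 Growth of compound-treated yeast is measured and expressed as inhibition relative to vehicle-only controls.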

[13] = NCI Yeast Anticancer Drug Screen. Data for the mlh1 strain (AID 171);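 also: 0% = growth of vehicle-treated control cultures of the same strain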; conditions: S. cerevisiae mlh1 strain growth inhibition, stronger effect = higher value
Method in brief: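 Test agents were incubated with yeast bearing a defined DNA damage repair or cell cycle control alteration; values are growth inhibition normalised to vehicle-treated cultures.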

[14] = NCI Yeast Anticancer Drug Screen. Data for the sgs1 strain (AID 173);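 also: 0% = growth of vehicle-only control cultures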; conditions: S. cerevisiae sgs1 mutant, stronger effect = higher value
Method in brief: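 Strain with an altered DNA repair or cell cycle pathway exposed to compound. Growth then measured. Value = inhibition versus vehicle control.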

[15] = NCI Yeast Anticancer Drug Screen. Data for the mlh1 rad18 strain (AID 175); conditions: S. cerevisiae mlh1 rad18 strain growth inhibition, stronger effect = higher value
Method in brief: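 A repair-deficient yeast strain is exposed to test compound, and growth is scored relative to vehicle-treated controls.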

[16] = NCI Yeast Anticancer Drug Screen. Data for the rad18 strain (AID 177); conditions: S. cerevisiae rad18 mutant growth inhibition, stronger effect = higher value
Method in brief: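 DNA-repair-defective yeast; compound treatment; growth inhibition scored against vehicle.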

[17] = at 5.0 µM (retest, dose inferred, filed as 0.5)
[18] = at 50.0 µM (retest, dose inferred, filed as 5.0)

Measured: growth inhibition

O=C(C[n+]1ccc2ccccc2c1)c1ccc2ccccc2c1
-10% (inactive) and 71.2% (active): [10]; at 50.0 µM
active: [1]; at 100.0 µM 99% | [2]; at 100.0 µM 97% | [3]; at 100.0 µM 74% | [4]; at 100.0 µM 98% | [5]; [18] 100% | [5]; at 100.0 µM 98% | [6]; [18] 99% | [6]; at 100.0 µM 98% | [7]; at 100.0 µM 97% | [8]; [18] 77% | [9]; at 100.0 µM 99% | [10]; [18] 81% | [11]; at 100.0 µM 98% | [12]; at 100.0 µM 97% | [13]; at 100.0 µM 97% | [14]; at 100.0 µM 97% | [15]; [18] 100% | [16]; at 100.0 µM 99%
-32.4% (inactive) and 71.7% (active): [11]; at 50.0 µM
-28.4% (inactive) and 85.2% (active): [5]; at 50.0 µM
inactive: [1]; at 1.2 µM 10% | [1]; at 3.7 µM -1% | [1]; at 11.0 µM 7% | [1]; at 33.0 µM 20% | [2]; at 1.2 µM -6% | [2]; at 3.7 µM -17% | [2]; at 11.0 µM -24% | [2]; at 33.0 µM -22% | [3]; at 1.2 µM -19% | [3]; at 3.7 µM -42% | [3]; at 11.0 µM -35% | [3]; at 33.0 µM -20% | [4]; at 1.2 µM -18% | [4]; at 3.7 µM -7% | [4]; at 11.0 µM -32% | [4]; at 33.0 µM -13% | [5]; at 1.2 µM -20% | [5]; at 3.7 µM -26% | [5]; [17] 51% | [5]; at 11.0 µM -30% | [5]; at 33.0 µM -7% | [6]; at 1.2 µM -37% | [6]; at 3.7 µM -23% | [6]; [17] 64% | [6]; at 11.0 µM -77% | [6]; at 33.0 µM -41% | [6]; at 50.0 µM -5.2% and 39.1% | [7]; at 1.2 µM -45% | [7]; at 3.7 µM -44% | [7]; at 11.0 µM -36% | [7]; at 33.0 µM 11% | [8]; [17] -46% | [8]; at 50.0 µM -9.25% and 61.6% | [9]; at 1.2 µM 8% | [9]; at 3.7 µM -9% | [9]; at 11.0 µM 1% | [9]; at 33.0 µM 13% | [10]; [17] 19% | [11]; at 1.2 µM -19% | [11]; at 3.7 µM -12% | [11]; [17] -4% | [11]; at 11.0 µM -27% | [11]; at 33.0 µM -15% | [11]; [18] 51% | [12]; at 1.2 µM -37% | [12]; at 3.7 µM -25% | [12]; at 11.0 µM -53% | [12]; at 33.0 µM -18% | [13]; at 1.2 µM -15% | [13]; at 3.7 µM -30% | [13]; at 11.0 µM -36% | [13]; at 33.0 µM -22% | [14]; at 1.2 µM -30% | [14]; at 3.7 µM -34% | [14]; at 11.0 µM -34% | [14]; at 33.0 µM -26% | [15]; [17] 68% | [15]; at 50.0 µM -11.2% and 69.5% | [16]; at 1.2 µM -21% | [16]; at 3.7 µM -24% | [16]; at 11.0 µM -15% | [16]; at 33.0 µM -3%

Cn1c(=O)c2c(nc(N)n2C2OC(CO)C(O)C2O)n(C)c1=O (stereo unspecified)
inactive: [1]; at 1.2 µM -2% | [1]; at 3.7 µM -1% | [1]; at 11.0 µM -4% | [1]; at 33.0 µM -4% | [1]; at 100.0 µM 0% | [2]; at 1.2 µM -1% | [2]; at 3.7 µM -1% | [2]; at 11.0 µM -2% | [2]; at 33.0 µM -2% | [2]; at 100.0 µM 1% | [3]; at 1.2 µM -1% | [3]; at 3.7 µM 1% | [3]; at 11.0 µM 1% | [3]; at 33.0 µM -1% | [3]; at 100.0 µM 2% | [4]; at 1.2 µM -1% | [4]; at 3.7 µM -2% | [4]; at 11.0 µM 7% | [4]; at 33.0 µM -7% | [4]; at 100.0 µM 0% | [5]; at 1.2 µM -2% | [5]; at 3.7 µM 0% | [5]; [17] 17% | [5]; at 11.0 µM -11% | [5]; at 33.0 µM -1% | [5]; [18] 22% | [5]; at 100.0 µM 1% | [6]; at 1.2 µM 0% | [6]; at 3.7 µM 1% | [6]; [17] -2% | [6]; at 11.0 µM 1% | [6]; at 33.0 µM -3% | [6]; [18] -19% | [6]; at 100.0 µM -2% | [7]; at 1.2 µM -4% | [7]; at 3.7 µM -4% | [7]; at 11.0 µM -6% | [7]; at 33.0 µM -7% | [7]; at 100.0 µM 0% | [8]; [17] -17% | [8]; [18] 20% | [9]; at 1.2 µM 1% | [9]; at 3.7 µM -3% | [9]; at 11.0 µM 3% | [9]; at 33.0 µM 3% | [9]; at 100.0 µM 10% | [10]; [17] -9% | [10]; [18] 50% | [11]; at 1.2 µM 0% | [11]; at 3.7 µM 3% | [11]; [17] -19% | [11]; at 11.0 µM 12% | [11]; at 33.0 µM 15% | [11]; [18] 18% | [11]; at 100.0 µM 15% | [12]; at 1.2 µM -4% | [12]; at 3.7 µM -4% | [12]; at 11.0 µM -4% | [12]; at 33.0 µM -2% | [12]; at 100.0 µM 0% | [13]; at 1.2 µM -1% | [13]; at 3.7 µM -7% | [13]; at 11.0 µM -1% | [13]; at 33.0 µM 3% | [13]; at 100.0 µM -1% | [14]; at 1.2 µM -1% | [14]; at 3.7 µM -1% | [14]; at 11.0 µM -1% | [14]; at 33.0 µM -2% | [14]; at 100.0 µM 1% | [15]; [17] 2% | [15]; [18] 37% | [16]; at 1.2 µM -1% | [16]; at 3.7 µM 2% | [16]; at 11.0 µM -1% | [16]; at 33.0 µM -2% | [16]; at 100.0 µM -2%
active: [5]; at 50.0 µM 87.4% | [6]; at 50.0 µM 92% | [8]; at 50.0 µM 85.3% | [10]; at 50.0 µM 88.6% | [11]; at 50.0 µM 89% | [15]; at 50.0 µM 83.8%
